# ChEMBL document CHEMBL4513216, “Probing the Open Global Health Chemical Diversity Library for Multistage-Active Starting Points for Next-Generation Antimalarials” (ACS Infect Dis, 2020)
# The whole screen tested about 69,000 compounds, of which about 8,600 (12%) showed an effect of 50% or more. The full list was thinned out, with strong results kept by preference.
# Test system: Plasmodium berghei
# Assay: Screen against P. berghei liver stage (PbLuc), transformed with Luciferase, at 10uM
# Type: functional, HepG2
# Settings: tested at 10 uM
row,SMILES,INHIBITION
1,Cc1ccccc1-n1cc(-c2ccnc(N[C@H](CO)C(C)C)n2)cn1,68.2%
2,COc1cccc(C2SCC(=O)Nc3n[nH]cc32)c1OC(C)C (stereo not given),40%
3,CN1CCN(c2ncc(CNCCCc3cccc(F)c3)cn2)CC1,46.8%
4,COC(=O)[C@@H]1CCCN1C(=O)c1cn(C/C=C/c2ccccc2)nn1,52.6%
5,Cc1nc(C)n(CC2CCCN(CC(=O)Nc3ccncc3)C2)n1 (stereo not given),-0.15%
6,Cc1ccc(NC2CCN(C(=O)CCc3c(C)noc3C)CC2)nn1,7.12%
7,COCC(=O)N1CCC(c2cc(-c3ccc(C)cc3)n[nH]2)C1 (stereo not given),-16.9%
8,CC(C)C(C(=O)N1CCCN(Cc2cscn2)CC1)n1cncn1 (stereo not given),-22.9%
9,CN(c1ccc(CNc2c(Cl)cccc2C#N)cc1)S(C)(=O)=O,36.9%
10,CCCS(=O)(=O)NCC1OCCc2cn(CC3CCOCC3)nc21 (stereo not given),55.5%
11,CC(NC(=O)NCc1ccc(Cl)cc1)c1ccccn1 (stereo not given),13.5%
12,COCCN1CCC(CNC(=O)C2(c3ccccc3)CCC2)C1 (stereo not given),45.7%
13,N[C@@H]1CCC[C@@H](Oc2ccc(F)cc2Oc2ccccc2)[C@@H]1O,54.4%
14,COCCNc1ccccc1CNC(=O)NCc1cnc(C)s1,52.1%
15,CCN(CC)Cc1nc2c(o1)CN(S(=O)(=O)c1cccs1)C2,57.5%
16,Cc1ccc2c(c1)OCCN2C(=O)c1ccc(=O)n(C)c1,8.48%
17,CN(Cc1ccccc1)CC(O)Cn1cnc2ccccc2c1=O (stereo not given),2.26%
18,O=C1NC2(Cc3ccccc31)CN(CC1CCCC1)C2,45.8%
19,O=C(NCc1cccs1)c1nc2c(o1)CN(CC1CC1)C2,-31.4%
20,CCOCc1ccccc1NC(=O)NCC(C)(O)c1cccs1 (stereo not given),0.734%
21,CC(NC(=O)CCCC(=O)c1cccs1)c1nnc2n1CCC2 (stereo not given),7.12%
22,Cn1ncc(NCc2cccc(COC(C)(C)C)c2)c(Cl)c1=O,80.6%
23,Cc1ccc(CN2CC(C(=O)NCC3CC3)C3(CCOCC3)C2)s1 (stereo not given),-18.5%
24,CCc1nc(CN2CCCN(c3cnc4ccccc4n3)CC2)no1,40.5%
25,O=C(c1cnccn1)N1CCC2(CCN(Cc3ccsc3)C2)CC1,23.3%
26,O=C(NCC1CCCN(C(=O)NCCc2ccccc2)C1)c1ccco1 (stereo not given),59.1%
27,CCCC(=O)Nc1cccc([C@H]2C[C@@H](NC(C)=O)CCO2)c1,33.85%
28,CN(C)C1CCCN(C(=O)c2ccc3sc4c(c3c2)CCNC4=O)CC1 (stereo not given),60.3%

row,SMILES,INHIBITION
1,CCc1nnc(Nc2cccc(C3CCN(CC4CC4)CC3)n2)s1,14.7%
2,CCc1cnc(CN(C(C)=O)C2CCN(CCc3ccncc3)C2)o1 (stereo not given),42.9%
3,CS(=O)(=O)Nc1ccn(Cc2ccc(F)cc2Cl)n1,31.7%
4,Cn1nccc1C(=O)N1CCC(c2nnsc2S(C)(=O)=O)CC1,30.95%
5,CCN1CCN(Cc2coc(-c3cccc(F)c3)n2)CC1,65.2%
6,COCCSCC(=O)NC1(c2cccc(Br)c2)CC1,54.4%
7,Cc1nc(C)n(C2CCCN(C(=O)c3cncnc3C)C2)n1 (stereo not given),1.563%
8,Cn1ccnc1CN1CCN(Cc2noc(C3CC3)n2)CC1,-15.5%
9,COc1cccc(OCC2CCCN(c3cc(C(N)=O)ccn3)C2)c1 (stereo not given),40.7%
10,Cn1cnnc1SCC(=O)NC1CC(=O)N(CCc2cccc(Cl)c2)C1 (stereo not given),6.29%
11,O=C(c1ncccn1)N1CCC2(CC1)COC(COc1ccccn1)C2 (stereo not given),12.6%
12,Cc1ccc(-c2cc(CNC(=O)N3CCC(N(C)C)CC3)on2)cc1,17.4%
13,COc1ccc(CN2C[C@@H]3CN(C(=O)[C@H]4CCCO4)C[C@@H]3C2=O)cc1,-43%
14,CC(CN1CCOCC1)OC(=O)c1ccccc1Cl (stereo not given),35.8%
15,Cn1nccc1CN1CCCC(COc2ccccc2F)C1 (stereo not given),17.4%
16,COc1ncccc1C(=O)NCCn1cnc(C)cc1=O,-70.7%
17,Cc1noc(C(C)N2CCc3[nH]c4ccc(Cl)cc4c3C2)n1 (stereo not given),28.7%
18,COCC(=O)NCc1cc2n(n1)CCCN(Cc1ccccc1SC)C2,-46.2%
19,CN(CCc1ccccn1)C(=O)CCC1CCCN(c2ccncc2)C1 (stereo not given),26.8%
20,COc1ccc(C(C(=O)O)N2CCN(C3CCCC3)CC2)cc1C (stereo not given),43%
21,CN(C)CCN1CCN(Cc2cccs2)Cc2cccnc21,7.53%
22,CCS(=O)(=O)c1nnc([C@@H](N)Cc2ccccc2)o1,11.6%
23,CC(NCc1ccncc1)c1cc2c(cc1Br)OCCO2 (stereo not given),53.9%
24,Cn1nnc2c(N3CC(C(=O)NCCC4=CCCCC4)C3)ncnc21,-19.1%
25,CC(C)c1nc(C2CCCN2CCS(C)(=O)=O)no1 (stereo not given),31.5%
26,CN(C(=O)c1ccco1)c1nc2c(s1)CCCC2,-68.6%
27,O=C(Cc1cccc(F)c1)N1CCc2ncnc(N3CCCC3)c2CC1,-13.9%
